# Data published in PubChem BioAssay (Tox21).
# Where “and” joins values, the source holds several entries; their conditions need not be identical. Equal entries are not always repeated. Inconclusive results are not listed. Entries that show only a call come without a potency. Calls of active or inactive are those of the source. Calls follow the shape of the dose curve; as a rule, active = well fitted curve in the direction sought with a large enough effect in the repeat runs; inconclusive = weak or mixed curves; inactive = no such curve, though single readings can be large; an effect the other way counts as inactive or inconclusive.
# Experiments:
# [1] = molecular target: Cytochrome P450 2D6 (Homo sapiens) (UniProt P10635); assay: Cytochrome P450 Family 2 Subfamily D Member 6 (CYP2D6) small molecule antagonists: luciferase reporter qHTS assay (AID 1671196); also: nearly all actives have a fitted effect of over 50% in size
# Sequence of Cytochrome P450 2D6 (Homo sapiens) (P10635 whole entry, looked up): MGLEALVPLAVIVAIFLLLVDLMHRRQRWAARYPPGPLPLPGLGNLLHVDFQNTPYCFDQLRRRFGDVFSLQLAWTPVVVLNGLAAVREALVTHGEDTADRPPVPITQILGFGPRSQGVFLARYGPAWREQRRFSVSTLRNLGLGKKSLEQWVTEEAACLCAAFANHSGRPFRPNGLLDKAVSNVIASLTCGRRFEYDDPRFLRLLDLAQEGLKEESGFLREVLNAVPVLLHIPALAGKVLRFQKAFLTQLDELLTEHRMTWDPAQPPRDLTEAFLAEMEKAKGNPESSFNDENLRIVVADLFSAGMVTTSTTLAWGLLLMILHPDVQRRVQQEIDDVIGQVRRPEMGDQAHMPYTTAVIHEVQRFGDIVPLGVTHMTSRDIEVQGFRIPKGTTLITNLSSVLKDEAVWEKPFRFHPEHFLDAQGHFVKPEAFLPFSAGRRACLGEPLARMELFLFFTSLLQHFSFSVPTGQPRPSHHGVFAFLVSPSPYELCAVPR
# Procedure, shortened: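 Luminogenic proluciferin substrate, CYP2D6 enzyme; 10 min RT preincubation with compound, NADPH regeneration system added, 1 h RT. Stop/detection reagent, 20 min RT, luminescence read (RLU). Signal proportional to CYP activity.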
# [2] = molecular target: Cytochrome P450 2C19 (Homo sapiens) (UniProt P33261); assay: Cytochrome P450 Family 2 Subfamily C Member 19 (CYP2C19) small molecule antagonists: luciferase reporter qHTS assay (AID 1671197); also: nearly all actives have a fitted effect of over 65% in size
# Sequence of Cytochrome P450 2C19 (Homo sapiens) (P33261 whole entry, looked up): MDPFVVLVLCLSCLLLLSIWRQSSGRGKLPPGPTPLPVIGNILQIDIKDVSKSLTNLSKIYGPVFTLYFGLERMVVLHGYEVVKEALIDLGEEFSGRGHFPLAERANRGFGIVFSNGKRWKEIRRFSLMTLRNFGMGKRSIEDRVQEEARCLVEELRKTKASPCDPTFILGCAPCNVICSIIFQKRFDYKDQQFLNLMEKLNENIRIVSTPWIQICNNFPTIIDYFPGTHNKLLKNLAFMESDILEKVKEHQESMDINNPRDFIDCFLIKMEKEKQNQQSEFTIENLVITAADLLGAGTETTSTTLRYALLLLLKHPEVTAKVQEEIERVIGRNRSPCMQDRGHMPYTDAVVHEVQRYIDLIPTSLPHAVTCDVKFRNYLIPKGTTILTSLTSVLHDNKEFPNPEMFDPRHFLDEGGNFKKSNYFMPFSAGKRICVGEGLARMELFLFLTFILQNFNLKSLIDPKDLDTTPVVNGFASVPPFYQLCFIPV
# Procedure, shortened: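 First, compounds are pinned into enzyme-substrate mix and held 10 min at room temperature. Second, NADPH regeneration solution is added and plates incubate 1 h at 37C. Third, detection reagent is added and luminescence read after 20 min.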
# [3] = molecular target: Cytochrome P450 2C9 (Homo sapiens) (UniProt P11712); assay: Cytochrome P450 Family 2 Subfamily C Member 9 (CYP2C9) small molecule antagonists: luciferase reporter qHTS assay (AID 1671198); also: nearly all actives have a fitted effect of over 50% in size
# Sequence of Cytochrome P450 2C9 (Homo sapiens) (P11712 whole entry, looked up): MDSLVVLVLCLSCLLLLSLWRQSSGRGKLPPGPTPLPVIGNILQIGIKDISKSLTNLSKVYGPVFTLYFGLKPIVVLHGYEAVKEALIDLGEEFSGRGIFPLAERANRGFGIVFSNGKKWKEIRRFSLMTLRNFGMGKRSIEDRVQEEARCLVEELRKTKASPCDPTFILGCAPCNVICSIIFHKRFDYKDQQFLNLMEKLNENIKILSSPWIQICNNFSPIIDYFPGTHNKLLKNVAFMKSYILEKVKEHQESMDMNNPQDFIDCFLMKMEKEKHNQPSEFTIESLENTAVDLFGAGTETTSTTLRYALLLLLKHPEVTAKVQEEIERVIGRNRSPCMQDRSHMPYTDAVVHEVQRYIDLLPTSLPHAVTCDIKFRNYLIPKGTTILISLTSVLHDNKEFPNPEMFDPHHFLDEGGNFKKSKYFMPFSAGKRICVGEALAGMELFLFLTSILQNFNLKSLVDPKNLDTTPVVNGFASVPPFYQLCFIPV
# Procedure, shortened: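 P450-Glo proluciferin substrate with CYP2C9 enzyme; 10 min RT preincubation, then NADPH regeneration 1 h at 37C; luciferin detection reagent 20 min RT, luminescence in relative luminescence units.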
# [4] = molecular target: Voltage-gated inwardly rectifying potassium channel KCNH2 (Homo sapiens) (UniProt Q12809); assay: Human Ether-a-go-go-Related Gene (hERG) channel small molecule antagonists: fluorescence cell-based qHTS assay (AID 1671200); also: nearly all actives have a fitted effect of over 50% in size
# Sequence of Voltage-gated inwardly rectifying potassium channel KCNH2 (Homo sapiens) (Q12809 whole entry, looked up): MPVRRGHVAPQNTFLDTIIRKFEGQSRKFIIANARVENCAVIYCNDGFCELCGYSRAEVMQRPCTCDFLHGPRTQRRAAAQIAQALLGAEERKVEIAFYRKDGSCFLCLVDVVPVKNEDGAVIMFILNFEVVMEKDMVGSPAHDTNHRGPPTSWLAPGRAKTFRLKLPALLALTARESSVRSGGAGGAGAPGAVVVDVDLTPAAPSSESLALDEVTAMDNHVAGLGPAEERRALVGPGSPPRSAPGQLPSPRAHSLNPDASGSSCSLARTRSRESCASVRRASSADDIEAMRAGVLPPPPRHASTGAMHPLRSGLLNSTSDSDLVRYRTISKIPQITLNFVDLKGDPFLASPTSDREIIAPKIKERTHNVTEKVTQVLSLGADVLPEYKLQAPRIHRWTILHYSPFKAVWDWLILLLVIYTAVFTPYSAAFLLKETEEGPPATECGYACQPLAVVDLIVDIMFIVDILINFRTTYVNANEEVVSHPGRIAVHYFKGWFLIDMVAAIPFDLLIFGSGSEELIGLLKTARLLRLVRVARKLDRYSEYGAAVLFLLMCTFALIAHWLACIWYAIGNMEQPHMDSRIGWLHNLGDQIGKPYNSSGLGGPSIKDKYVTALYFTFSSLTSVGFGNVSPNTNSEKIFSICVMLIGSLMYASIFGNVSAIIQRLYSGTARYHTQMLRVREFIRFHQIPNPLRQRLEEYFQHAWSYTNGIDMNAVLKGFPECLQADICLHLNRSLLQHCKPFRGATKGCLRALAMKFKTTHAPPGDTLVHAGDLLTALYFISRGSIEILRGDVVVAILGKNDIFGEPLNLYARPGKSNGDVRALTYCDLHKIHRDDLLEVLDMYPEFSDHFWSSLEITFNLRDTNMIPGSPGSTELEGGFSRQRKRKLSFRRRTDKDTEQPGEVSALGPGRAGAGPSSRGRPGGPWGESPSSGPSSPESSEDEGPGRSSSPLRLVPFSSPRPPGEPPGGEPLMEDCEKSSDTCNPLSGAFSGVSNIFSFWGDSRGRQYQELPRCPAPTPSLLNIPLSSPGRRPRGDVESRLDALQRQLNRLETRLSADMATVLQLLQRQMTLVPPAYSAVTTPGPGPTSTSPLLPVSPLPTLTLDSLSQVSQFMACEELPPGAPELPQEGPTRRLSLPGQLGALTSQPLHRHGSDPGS
# Procedure, shortened: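 Measured: Tl+ flux via fluorescence (480/540 nm) in hERG-expressing U2OS cells after 1 h dye loading at room temperature.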
# [5] = molecular target: Cytochrome P450 3A4 (Homo sapiens) (UniProt P08684); assay: Cytochrome P450 Family 3 Subfamily A Member 4 (CYP3A4) small molecule antagonists: luciferase reporter qHTS assay (AID 1671201); also: nearly all actives have a fitted effect of over 50% in size
# Sequence of Cytochrome P450 3A4 (Homo sapiens) (P08684 whole entry, looked up): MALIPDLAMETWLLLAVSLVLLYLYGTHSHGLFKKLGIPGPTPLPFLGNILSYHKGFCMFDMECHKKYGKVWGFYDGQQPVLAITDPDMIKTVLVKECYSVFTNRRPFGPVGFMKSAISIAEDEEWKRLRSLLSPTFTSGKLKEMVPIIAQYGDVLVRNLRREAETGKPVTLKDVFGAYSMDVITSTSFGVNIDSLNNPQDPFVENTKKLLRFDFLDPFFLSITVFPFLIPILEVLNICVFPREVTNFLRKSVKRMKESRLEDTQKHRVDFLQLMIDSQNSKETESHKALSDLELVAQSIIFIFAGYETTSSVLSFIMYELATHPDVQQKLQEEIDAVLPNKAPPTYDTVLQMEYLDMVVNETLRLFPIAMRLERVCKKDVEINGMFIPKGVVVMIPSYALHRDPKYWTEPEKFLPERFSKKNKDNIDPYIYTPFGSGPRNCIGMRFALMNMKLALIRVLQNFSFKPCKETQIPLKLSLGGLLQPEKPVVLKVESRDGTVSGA
# Procedure, shortened: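 Setup: enzyme-substrate mix, compound pin transfer, 10 min RT. Reaction: NADPH regeneration solution, 1 h RT. Readout: detection reagent stops turnover, luminescence measured after 20 min, expressed in relative luminescence units.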
# [6] = molecular target: Cytochrome P450 1A2 (Homo sapiens) (UniProt P05177); assay: Cytochrome P450 Family 1 Subfamily A Member 2 (CYP1A2) small molecule antagonists: luciferase reporter qHTS assay (AID 1671199); also: nearly all actives have a fitted effect of over 50% in size
# Sequence of Cytochrome P450 1A2 (Homo sapiens) (P05177 whole entry, looked up): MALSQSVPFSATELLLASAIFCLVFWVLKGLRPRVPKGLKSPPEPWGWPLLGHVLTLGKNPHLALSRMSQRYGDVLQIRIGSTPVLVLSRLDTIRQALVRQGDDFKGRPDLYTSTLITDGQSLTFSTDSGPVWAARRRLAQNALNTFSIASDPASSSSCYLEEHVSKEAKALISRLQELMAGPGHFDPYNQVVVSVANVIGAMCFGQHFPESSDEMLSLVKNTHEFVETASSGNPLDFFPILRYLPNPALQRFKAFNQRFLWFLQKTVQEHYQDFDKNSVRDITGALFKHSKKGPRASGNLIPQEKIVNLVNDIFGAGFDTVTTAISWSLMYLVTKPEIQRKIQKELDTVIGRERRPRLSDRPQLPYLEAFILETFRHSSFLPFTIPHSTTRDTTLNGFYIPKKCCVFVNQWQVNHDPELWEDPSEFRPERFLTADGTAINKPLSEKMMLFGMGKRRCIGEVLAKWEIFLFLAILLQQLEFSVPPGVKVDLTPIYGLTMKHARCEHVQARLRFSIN
# Procedure, shortened: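 Luminescence readout (relative luminescence units) after luciferin detection reagent, 20 min RT. Preceded by 1 h room-temperature CYP1A2 reaction with NADPH regeneration solution following 10 min compound preincubation with enzyme and proluciferin substrate. Furafylline positive control.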
# Potency is read from the fitted curve at half-maximal effect.
Structure (SMILES),Potency [1],Potency [2],Potency [3],Potency [4],Potency [5],Potency [6]
CCOC(=O)c1ccc(OCCN2C[C@H](O)[C@@H](O)[C@H](O)[C@H]2CO)cc1,inactive,inactive,inactive,inactive,inactive,–
C[C@]12CC[C@@H]3c4ccc(O)cc4CC[C@H]3[C@@H]1CC[C@@H]2OC(=O)CCC1CCCC1,inactive,14.2 µM (active),17.8 µM (active) and 17.4 µM (active),inactive,inactive,17.8 µM (active)
CN1CCCC(CC2c3ccccc3Sc3ccccc32)C1 (stereo unspecified),0.389 µM (active),7.76 µM (active),inactive,4.77 µM (active),inactive,inactive
Cc1ccc(OC(=O)c2ccccc2O)cc1,inactive,inactive,35.6 µM (active),–,inactive,35.6 µM (active)
CC1(CN2CCC(n3c(=O)[nH]c4ccccc43)CC2)OCc2ccccc2-n2cccc21 (stereo unspecified),2.45 µM (active),21.9 µM (active),13.8 µM (active),8.49 µM (active),–,–
O=C(O)C[C@H](NC(=O)OCc1ccccc1)C(=O)O,inactive,inactive,inactive,inactive,inactive,inactive
CCOC(=O)[C@H](CCc1ccccc1)N[C@@H](C)C(=O)N(CC(=O)O)C1Cc2ccccc2C1,inactive,6.92 µM (active),15.5 µM (active),inactive,–,–
COc1cc(Nc2c(C#N)cnc3cc(OCCCN4CCN(C)CC4)c(OC)cc23)c(Cl)cc1Cl,inactive,inactive,inactive,–,inactive,inactive
CC(CN(C)C)C(C)(O)Cc1ccc(Cl)cc1 (stereo unspecified),6.17 µM (active),inactive,inactive,–,inactive,inactive
C=CC(=O)[O-].C=CC(=O)[O-].[Zn+2],34.8 µM (active),27.6 µM (active),61.8 µM (active),inactive,–,–
C[C@]1(Cn2ccnn2)[C@H](C(=O)O)N2C(=O)C[C@H]2S1(=O)=O,inactive,inactive,inactive,inactive,inactive,inactive
CC(=O)OCC(=O)NCCCOc1cccc(CN2CCCCC2)c1,15.5 µM (active),inactive,inactive,inactive,inactive,–
O=C(CCCN1CC=C(n2c(=O)[nH]c3ccccc32)CC1)c1ccc(F)cc1,2.45 µM (active),inactive,inactive,–,inactive,inactive
N#CCCN(CCO)CCO,inactive,inactive,inactive,inactive,inactive,–
O=C(OCC(O)CO)c1ccccc1Nc1ccnc2cc(Cl)ccc12 (stereo unspecified),13.8 µM (active),8.71 µM (active),15.5 µM (active),inactive,–,–
CC1(C)[C@H](C(=O)O)N2C(=O)C[C@H]2S1(=O)=O,inactive,30.9 µM (active),inactive,inactive,inactive,inactive
CCOC(=O)c1ccccc1C(=C1C=C(Br)C(=O)C(Br)=C1)c1cc(Br)c(O)c(Br)c1,inactive,inactive,23.7 µM (active),inactive,–,–
Cc1cccc(O)c1N,45.3 µM (active),40.3 µM (active),32 µM (active),inactive,36 µM (active),10.1 µM (active)
O=[N+]([O-])c1ccc(Nc2ccc(Nc3ccccc3)c(S(=O)(=O)O)c2)c([N+](=O)[O-])c1,inactive,inactive,35.6 µM (active),inactive,inactive,inactive
C=C1CCC2CC1C2(C)C (stereo unspecified),inactive,inactive,inactive,inactive,inactive,inactive
CCCC(C(=O)OCCN(CC)CC)(c1ccccc1)c1ccccc1,0.275 µM (active),21.9 µM (active),13.8 µM (active),8.49 µM (active),–,–
COc1ncnc(NS(=O)(=O)c2ccc(N)cc2)c1OC,inactive,inactive,inactive,inactive,inactive,inactive
COc1cc(C(=O)NC2CCN(C)CC2)ccc1Nc1ncc2c(n1)N(C1CCCC1)CC(F)(F)C(=O)N2C,inactive,51.7 µM (active),29.1 µM (active),inactive,–,–
N#[N+]c1ccc2c(S(=O)(=O)[O-])cccc2c1O,31.7 µM (active),20 µM (active),39.9 µM (active),inactive,–,–
C/C=C\C/C=C/CCCCCCCCOC(C)=O,39.9 µM (active),15.9 µM (active),12.6 µM (active),–,15.9 µM (active),31.7 µM (active)
C[C@@H]1CC(=O)NN=C1c1ccc(NN=C(C#N)C#N)cc1,inactive,17.4 µM (active),1.38 µM (active) and 1.23 µM (active),–,inactive,inactive
